According to PubChem BioAssay AID1159580 (chemical genetic matrix, 2015):
About 2,000 (36%) of roughly 5,500 compounds were called active. About 18% were inconclusive and are not listed. No stated cut-off is given here; in the data, active means normalized growth mostly below about 0.91 (no sharp cut-off); inconclusive means no clear call, values can overlap the other calls; inactive means mostly above about 0.92. This is one part of the list.

Assay: chemical genetic growth profiling, strain panel (AID 1159580);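 further: tested at 20 µM; growth read once vehicle control cultures reached saturation at 30 °C; 1 = growth at the plate median or of vehicle wells; lower values mean less growth of the strain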
Conditions: growth OD

Measured: normalized growth

COc1cc2cccc(OC)c(=O)c2c(OC)c1OC
inactive: S. cerevisiae deletion strains, locus YAL013W, strain DEP1, active compounds read low 1.01 | S. cerevisiae deletion strains, locus YBR021W, strain FUR4, active compounds read low 0.994 | S. cerevisiae deletion strains, locus YBR229C, strain ROT2, active compounds read low 1.01 | S. cerevisiae deletion strains, locus YCL029C, strain bik1, active compounds read low 1.02 | S. cerevisiae deletion strains, locus YDL035C, strain GPR1, active compounds read low 1.02 | S. cerevisiae deletion strains, locus YDL074C, strain BRE1, active compounds read low 1 | S. cerevisiae deletion strains, locus YDL101C, strain DUN1, active compounds read low 1.01 | S. cerevisiae deletion strains, locus YDL134C, strain PPH21, active compounds read low 1.01 | S. cerevisiae deletion strains, locus YDL185W, strain tfp1, active compounds read low 1.01 | S. cerevisiae deletion strains, locus YDL192W, strain arf1, active compounds read low 1.03 | S. cerevisiae deletion strains, locus YDR101C, strain arx1, active compounds read low 0.991 | S. cerevisiae deletion strains, locus YDR150W, strain NUM1, active compounds read low 1.02 | S. cerevisiae deletion strains, locus YDR162C, strain NBP2, active compounds read low 1.02 | S. cerevisiae deletion strains, locus YDR318W, strain mcm21, active compounds read low 1.03 | S. cerevisiae deletion strains, locus YDR388W, active compounds read low 1.01 | S. cerevisiae deletion strains, locus YDR502C, strain sam2, active compounds read low 0.989 | S. cerevisiae deletion strains, locus YEL061C, strain CIN8, active compounds read low 1.01 | S. cerevisiae deletion strains, locus YER110C, active compounds read low 1.02 | S. cerevisiae deletion strains, locus YER155C, strain BEM2, active compounds read low 1 | S. cerevisiae deletion strains, locus YER167W, strain BCK2, active compounds read low 1.03 | S. cerevisiae deletion strains, locus YGL078C, strain dbp3, active compounds read low 1 | S. cerevisiae deletion strains, locus YGL086W, strain mad1, active compounds read low 1.03 | S. cerevisiae deletion strains, locus YGL248W, strain PDE1, active compounds read low 1.01 | S. cerevisiae deletion strains, locus YGR078C, strain PAC10, active compounds read low 0.998 | S. cerevisiae deletion strains, locus YGR135W, strain pre9, active compounds read low 0.982 | S. cerevisiae deletion strains, locus YGR229C, strain SMI1, active compounds read low 0.994 | S. cerevisiae deletion strains, locus YGR252W, strain gcn5, active compounds read low 0.988 | S. cerevisiae deletion strains, locus YHR030C, strain SLT2, active compounds read low 1.01 | S. cerevisiae deletion strains, locus YHR079C, strain IRE1 (second series), active compounds read low 1 | S. cerevisiae deletion strains, locus YHR094C, strain hxt1, active compounds read low 1.01 | S. cerevisiae deletion strains, locus YHR129C, strain ARP1, active compounds read low 1 | S. cerevisiae deletion strains, locus YHR200W, strain rpn10, active compounds read low 1.01 | S. cerevisiae deletion strains, locus YIL066C, strain RNR3, active compounds read low 1.02 | S. cerevisiae deletion strains, locus YIL073C, strain SPO22, active compounds read low 1.06 | S. cerevisiae deletion strains, locus YIL125W, strain kgd1, active compounds read low 1.02 | S. cerevisiae deletion strains, locus YIR030C, strain dcg1, active compounds read low 1.01 | S. cerevisiae deletion strains, locus YJL095W, strain BCK1, active compounds read low 1 | S. cerevisiae deletion strains, locus YJL134W, strain LCB3, active compounds read low 1.01 | S. cerevisiae deletion strains, locus YJL168C, strain set2, active compounds read low 1.01 | S. cerevisiae deletion strains, locus YJL187C, strain SWE1 (second series), active compounds read low 0.996 | S. cerevisiae deletion strains, locus YJR043C, strain POL32, active compounds read low 0.999 | S. cerevisiae deletion strains, locus YJR075W, strain HOC1, active compounds read low 1 | S. cerevisiae deletion strains, locus YKL009W, strain mrt4, active compounds read low 1.03 | S. cerevisiae deletion strains, locus YKL068W, active compounds read low 1.01 | S. cerevisiae deletion strains, locus YKL085W, strain MDH1 (second series), active compounds read low 1.02 | S. cerevisiae deletion strains, locus YKL085W, strain MDH1, active compounds read low 1.02 | S. cerevisiae deletion strains, locus YKL190W, strain CNB1, active compounds read low 1.01 | S. cerevisiae deletion strains, locus YKR001C, strain vps1, active compounds read low 1.01 | S. cerevisiae deletion strains, locus YLR039C, strain RIC1, active compounds read low 1.09 | S. cerevisiae deletion strains, locus YLR058C, strain SHM2, active compounds read low 1.01 | S. cerevisiae deletion strains, locus YLR102C, strain apc9, active compounds read low 1.01 | S. cerevisiae deletion strains, locus YLR262C, strain YPT6, active compounds read low 1.09 | S. cerevisiae deletion strains, locus YLR268W, strain sec22, active compounds read low 0.99 | S. cerevisiae deletion strains, locus YLR330W, strain CHS5, active compounds read low 1.01 | S. cerevisiae deletion strains, locus YLR342W, strain FKS1 (second series), active compounds read low 1.05 | S. cerevisiae deletion strains, locus YLR371W, strain rom2, active compounds read low 1.01 | S. cerevisiae deletion strains, locus YLR418C, strain cdc73, active compounds read low 0.945 | S. cerevisiae deletion strains, locus YML016C, strain PPZ1, active compounds read low 1.01 | S. cerevisiae deletion strains, locus YML032C, strain rad52, active compounds read low 1.03 | S. cerevisiae deletion strains, locus YML124C, strain tub3, active compounds read low 1.01 | S. cerevisiae deletion strains, locus YMR078C, strain ctf18, active compounds read low 1.02 | S. cerevisiae deletion strains, locus YMR223W, strain ubp8, active compounds read low 1.01 | S. cerevisiae deletion strains, locus YMR263W, strain SAP30, active compounds read low 0.996 | S. cerevisiae deletion strains, locus YMR307W, strain GAS1, active compounds read low 0.966 | S. cerevisiae deletion strains, locus YNL067W, strain RPL9B, active compounds read low 0.992 | S. cerevisiae deletion strains, locus YNL128W, strain TEP1, active compounds read low 1 | S. cerevisiae deletion strains, locus YNL153C, strain GIM3, active compounds read low 0.977 | S. cerevisiae deletion strains, locus YNL233W, strain BNI4, active compounds read low 0.977 | S. cerevisiae deletion strains, locus YNL250W, strain rad50, active compounds read low 1.01 | S. cerevisiae deletion strains, locus YNL271C, strain bni1, active compounds read low 1.01 | S. cerevisiae deletion strains, locus YNL298W, strain CLA4, active compounds read low 1.02 | S. cerevisiae deletion strains, locus YNL307C, strain MCK1, active compounds read low 1.03 | S. cerevisiae deletion strains, locus YNL322C, strain KRE1, active compounds read low 1.02 | S. cerevisiae deletion strains, locus YNR052C, strain pop2, active compounds read low 1.01 | S. cerevisiae deletion strains, locus YOL006C, strain TOP1, active compounds read low 1.01 | S. cerevisiae deletion strains, locus YOL012C, strain htz1 0.97 | S. cerevisiae deletion strains, locus YOL147C, strain pex11, active compounds read low 1.01 | S. cerevisiae deletion strains, locus YOR061W, strain CKA2, active compounds read low 1.02 | S. cerevisiae deletion strains, locus YOR069W, strain VPS5, active compounds read low 1.01 | S. cerevisiae deletion strains, locus YOR136W, strain idh2, active compounds read low 1.02 | S. cerevisiae deletion strains, locus YOR144C, strain elg1, active compounds read low 1.01 | S. cerevisiae deletion strains, locus YOR184W, strain ser1, active compounds read low 1.04 | S. cerevisiae deletion strains, locus YOR316C, strain cot1, active compounds read low 1.01 | S. cerevisiae deletion strains, locus YPL055C, strain LGE1, active compounds read low 0.984 | S. cerevisiae deletion strains, locus YPL241C, strain CIN2, active compounds read low 1.01 | S. cerevisiae deletion strains, locus YPR119W, strain clb2, active compounds read low 1.01 | S. cerevisiae deletion strains, locus YPR141C, strain kar3, active compounds read low 1.03 | S. cerevisiae deletion strains, locus YPR163C, strain tif3, active compounds read low 1.01 | S. cerevisiae deletion strains, locus YPR167C, strain met16, active compounds read low 1.01 | S. cerevisiae deletion strains, strain wtn01, active compounds read low 0.992 | S. cerevisiae strains, strain wild type, active compounds read low 1.01
